Pf growth 96h: inhibits malaria parasite growth, 96 h. Potency, µM (titrated, usually from 28.7 µM), for the others: at the top dose activity change, negative = inhibition, hits mostly inhibitors. P. falciparum luciferase reporter growth, 96 h. 320,000 tested, 6.9% active; active = well fitted inhibition curve with a large enough effect; inconclusive = small, poorly fitted or top-dose-only effect, or another doubt; inactive = no such curve, though single readings can be large or run the other way; note: potency is the fitted concentration of half-maximal effect; % is set by controls: 0 for no effect and ±100 for the full control effect
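Two-generation exposure (96 h) targets delayed-death phenotype. Reporter parasites carrying integrated firefly luciferase, in red cells at 2% hematocrit and 0.05% parasitemia final, kept at 37 C, 5% CO2; luminescence loss indicates inhibition.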
Cycloheximide cs: counter-screen hit for Shiga toxin inhibitors, cycloheximide. AID 2314. max response, %. 300,000 tested, 12% active. cell reporter, cycloheximide protein synthesis inhibition counterscreen; in the data active = max response mostly above about 13%, no sharp cut-off; inactive = mostly below about 14%; note: read at 38.3 µM for the half of the compounds with a filed dose; 0% is about no effect
NS1 function inh: inhibitors of influenza NS1 protein function | Potency, µM (highest dose often 46.1 µM), without a hit: at the highest dose activity, positive = more growth | AID 2326 | 270,000 tested, 0.4% active; note: potency is the fitted concentration of half-maximal effect; actives are rising curves; nearly all actives have a fitted effect of over 50% in size
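Compounds were scored for reversing the slow growth caused by influenza A NS1 in S. cerevisiae, measured by optical density at 600 nm. Assay medium contained 2% galactose at pH 6.0; NS1-free yeast of the same strain were the positive control.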
Pf growth 48h: P. falciparum growth inhibition at 48 hours (one generation); Potency, µM (series often up to 28.7 µM), for inactives: top-dose activity change, negative = inhibition, usual class: inhibitors; 310,000 tested, 5.9% active; P. falciparum luciferase growth in erythrocytes, 48 h; AID 504832; active = well fitted inhibition curve with a large enough effect; inconclusive = small, poorly fitted or top-dose-only effect, or another doubt; inactive = no such curve, though single readings can be large or run the other way; note: potency is the fitted concentration of half-maximal effect; % is set by controls: 0 for no effect and ±100 for the full control effect
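In quantitative HTS format, infected erythrocytes bearing luciferase-reporter parasites were treated for a single generation at 37 C. Luminescence after adding detection reagent served as the growth measure.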
SARS PLP yeast: blocks SARS-CoV papain-like protease in a yeast assay; S. cerevisiae expressing SARS-CoV PLpro, growth rescue; Potency, µM (titrated, usually from 32.9 µM), for the others: at the top dose activity, positive = growth rescue, most hits filed as activators; 330,000 tested, 0.19% active; note: potency is the fitted concentration of half-maximal effect; 0% is about no effect; nearly all actives have a fitted effect of over 55% in size
Shiga toxin inh: Shiga toxin inhibition | 290,000 tested, 9.2% active | Vero cells, Shiga toxin protein synthesis inhibition reporter | inhibition, % at 38.7 µM | AID 2315; in the data active = inhibition mostly above about 28%, no sharp cut-off; inactive = mostly below about 43%; note: 0% is about no effect
An asterisk follows results filed as active; u = inconclusive; x = no result given. This is a sample that favours compounds with a hit; in the whole collection about 21% have one here. Unless noted, calls come from the whole dose curve.

SMILES	Pf growth 96h	Cycloheximide cs	NS1 function inh	Pf growth 48h	SARS PLP yeast	Shiga toxin inh
O=C(Nc1ccc(F)cc1F)N1CCCCCC1	-21%	27*	-7%	49%	9%	23
CCOC(=O)c1cc(-c2ccccc2)sc1NC(=O)CC	2.3µM*	-1	-11%	5.2µM*	-5%	-9
Cc1cc(C)nc(SCc2csc(-c3ccccc3)n2)n1	168%	61*	-13%	195%	-31%	85*
Cc1cc(NC(=O)CCSc2ccccc2)ccc1Br	0%	87*	-7%	66%	-50%	21
CCCN(CCC)C(=O)CSc1nc2ccsc2c(=O)n1NC(=O)c1ccccc1	222%	19*	11%	77%	5%	32
COc1cc(OC)cc(C(=O)Nc2nc3ccc(S(C)(=O)=O)cc3s2)c1	118%	17	x	105%	-4%	52*
CCOC(=O)c1c(CSc2ccc(CC)cc2)oc2ccc(O)c(CN(C)C)c12	11%	-6	-2%	2.3µM*	11%	-10
Cc1c(NC(=S)N/N=C\c2ccccc2O)c(=O)n(-c2ccccc2)n1C	u	9	7%	-17%	3%	13
Cc1ccc(C(=O)NC(=S)NCc2ccccc2)cc1	u	16*	-8%	86%	-6%	45
Cc1cc(C(=O)COC(=O)Cc2ccc(Cl)cc2)c(C)n1C	x	x	x	x	-35%	x
C/C(CC(=O)Nc1ccc(Cl)c(C(F)(F)F)c1)=N\NC(N)=S	35%	20*	5%	45%	0%	73
CCN1CCN(S(=O)(=O)c2ccc(C(=O)Nc3sc4c(c3C(N)=O)CCN(CC)C4)cc2)CC1	u	-5	6%	u	-4%	-35
COc1ccc(C(O)(C(C)C)C(CN2CCOCC2)c2ccc(Cl)cc2)cc1 (stereo unspecified)	0%	-1	-4%	8.3µM*	-6%	26
CCC(=O)NC(=S)Nc1ccc(N2CCN(C(=O)c3ccc(Cl)cc3)CC2)cc1	12µM*	3	-1%	u	-2%	19
O=C(O)CC1CCC(=C(Cl)Cl)C1 (stereo unspecified)	12µM*	-4	-62%	-1%	3%	-14
CSc1cc(-c2ccc(Cl)cc2)c(C(=O)NC(C)C)s1	-4%	-3	-3%	-4%	0%	-4
O=c1c(NCCc2ccc(Cl)cc2)c(-c2ccccc2)c1=O	u	5	1%	u	-1%	-7
Cc1cc(C)n(-c2ccc(C(=O)Nc3nnc(C)s3)cc2)n1	55%	6	-8%	x	6%	-2
CCOC(=O)[C@H]1[C@H]2COc3ccc(OC)cc3[C@@H]2N2C(=O)CN(Cc3ccc(OC)cc3)C(=O)[C@@]12C	u	x	x	6.6µM*	u	x
O=C(Nc1c(Cl)cc(Cl)cc1C(=O)NCCN1CCOCC1)c1ccc(Cl)cc1Cl	u	-5	-1%	-12%	1%	17
C=CCNC(=O)c1oc2ccc(S(=O)(=O)N(CC)CC)cc2c1C	10µM*	6	-2%	u	3%	-4
Fc1ccc(C2CC(c3cccs3)=NN2c2ccccc2)cc1 (stereo unspecified)	-9%	5	x	u	12%	19
CCCNc1c(NS(=O)(=O)c2ccc3c(c2)CCCC3)c(=O)oc2ccccc12	u	-2	12%	9%	11%	-8
COc1cc(CCCN2C(=S)NC[C@@H]2Cc2ccccc2)cc(OC)c1OC	-11%	2	-6%	-16%	-1%	-4
COc1cccc(OCCCN2CCN(S(=O)(=O)c3ccc(NC(C)=O)cc3)CC2)c1	u	-2	-2%	x	1%	-8
SMILES	Pf growth 96h	Cycloheximide cs	NS1 function inh	Pf growth 48h	SARS PLP yeast	Shiga toxin inh
COc1ccc(CNc2nc3ccccc3n2Cc2ccc(Cl)cc2)cc1OC	u	-5	-23%	u	-8%	-1
Br/C(=N\Nc1nn[nH]n1)c1ccncc1	x	x	-1%	x	x	x
CCC(=O)N1CCN(c2ccc(NC(=S)NC(=O)c3cccc([N+](=O)[O-])c3)cc2)CC1	7.4µM*	-3	16%	2%	-4%	18
CC(C)n1cnc2cc(NCc3nc4ccccc4n3C)ccc21	11%	73*	-22%	128%	6%	82*
O=C(NCc1nc2ccccc2[nH]1)C1=C[C@@H](c2ccccc2)C[C@@H](OCCCCO)O1	-22%	-1	1%	0.0033µM*	-2%	-5
CCCCN1CC(=O)N2[C@H]3c4cc(OC)ccc4OC[C@@H]3[C@H](C(=O)OCC)[C@]2(C)C1=O	u	x	x	-21%	4%	x
CC(C)=N/N=C1\NC(=O)C(C)S1 (stereo unspecified)	1.2µM*	29*	0%	4.7µM*	-5%	27
COc1ccc(OC)c(-c2nc(C(=O)NC3CCN(Cc4ccccc4)CC3)cc3c2[nH]c2ccccc23)c1	3.7µM*	-1	-3%	8.3µM*	-6%	-6
COCCN(CC(=O)NCC1CCCO1)C(=O)CCC(=O)Nc1ccccn1 (stereo unspecified)	25%	-3	x	-7%	-6%	-2
CC(=O)c1ccc(NC(=O)Cn2cnc(S(=O)(=O)N3CCC(C)CC3)c2)cc1	5%	-7	-10%	8%	0%	18
O=C(CNS(=O)(=O)c1ccc(Br)cc1)NCc1ccncc1	u	-7	-3%	8%	5%	-9
CC(C)(C)OC(=O)C[C@H]1C/C=C\C[C@@H](CC(=O)N(CCO)Cc2ccccc2)C(=O)N[C@H](Cc2ccccc2)COC1=O	x	x	x	x	2%	x
CCn1c(NCc2cc(OC)c(OC)c(OC)c2)nc2ccccc21	0.23µM*	-8	12%	-5%	18%	-3
CCOc1ccc(NC(=O)CN(C)C(=O)c2cc(C)nc3ccccc23)cc1OCC	u	x	x	15µM*	0%	x
COCC(O)CSc1nc(C)[nH]c1[N+](=O)[O-] (stereo unspecified)	2%	0	-1%	x	2%	-8
C#CCOCCOCCOCCNc1nc(N2CCN(C(=O)Cn3cc(CCCCN)nn3)CC2)nc(N2CCN(C(=O)[C@H]([C@@H](C)CC)n3cc(CCCCN)nn3)CC2)n1	77%	x	x	-6%	0%	x
O=c1/c(=C\c2ccc(F)cc2)sc2n1CCCN=2	314%	43*	x	360%	-3%	93*
O=S(=O)(c1ccc2c(c1)OCCO2)N1CCN(S(=O)(=O)c2ccc3c(c2)OCCO3)CC1	u	-6	x	u	1%	-4
COc1cc(NC(=O)CCc2nnc3ccc(N4CCC5(CC4)OCCO5)nn23)cc(OC)c1	u	-6	18%	-14%	27%	5
CC1(C(=O)O)CCC(C(=O)NNC(=O)c2ccccc2O)C1(C)C (stereo unspecified)	423%	-1	4%	14%	0%	-2
Cc1n[nH]c(=O)n1-c1ccc(OC(F)(F)F)cc1	72%	1	x	u	0%	-4
O=C(NCCSCc1ccccc1)c1ccc(C2SCC(=O)N2Cc2ccccc2)cc1 (stereo unspecified)	7.4µM*	-2	23%	x	2%	-6
Cc1[nH]c(=O)[nH]c(=O)c1/C=N/NC(=O)CCNC(=O)OC(C)(C)C	17%	18*	3%	9%	3%	-6
O=C1NC(c2ccccc2)=C(c2nc3ccccc3s2)C(c2ccccc2)N1 (stereo unspecified)	8.3µM*	-2	22%	u	0%	5
CC(C)(C)C(=O)N1CCN(c2ccc([N+](=O)[O-])c(NCc3cccnc3)c2)CC1	15%	-3	1%	u	2%	-8
CN1CCN(c2ccc(-c3ccnn3C(=O)Nc3cccc(C(F)(F)F)c3)cc2)CC1	-7%	43*	-35%	-74%	-6%	28

Assay outcomes from PubChem BioAssay.
